PLK1 PBD block = inhibitors of human PLK1 polo-box domain binding. P53350. Plk1 PBD binding of FITC phosphopeptide, fluorescence polarization. Potency, µM, for inactives: max response, negative = inhibition, actives largely listed as inhibitors. actives 2.8% (n = 360,000); also: series mostly up to about 57 µM; nearly all actives have a fitted effect of over 65% in size
Target sequence (P53350 whole entry, looked up, the tested form may be a part): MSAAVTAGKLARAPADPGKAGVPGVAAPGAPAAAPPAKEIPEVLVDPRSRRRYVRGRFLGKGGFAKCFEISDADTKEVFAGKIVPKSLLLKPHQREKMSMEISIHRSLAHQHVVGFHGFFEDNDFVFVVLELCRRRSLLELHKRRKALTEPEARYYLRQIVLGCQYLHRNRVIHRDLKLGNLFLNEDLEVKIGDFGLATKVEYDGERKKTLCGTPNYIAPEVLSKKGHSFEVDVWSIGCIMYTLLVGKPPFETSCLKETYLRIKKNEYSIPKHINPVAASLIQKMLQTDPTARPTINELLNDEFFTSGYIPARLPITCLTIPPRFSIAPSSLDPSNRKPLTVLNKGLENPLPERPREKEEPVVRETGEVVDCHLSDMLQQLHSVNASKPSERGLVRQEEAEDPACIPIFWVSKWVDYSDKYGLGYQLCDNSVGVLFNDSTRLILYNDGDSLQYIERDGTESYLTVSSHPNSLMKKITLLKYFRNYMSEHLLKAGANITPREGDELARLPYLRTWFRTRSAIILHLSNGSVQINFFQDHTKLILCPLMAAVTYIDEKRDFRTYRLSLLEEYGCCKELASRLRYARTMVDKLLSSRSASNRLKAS
DT40 TDP1 CPT = DT40-hTDP1 cell growth loss with CPT | chicken DT40 Tdp1-/-;hTDP1 cells + 20 nM CPT, ATP luminescence, 48 h | Potency, µM (top dose mostly 46.2 µM), for the others: top-dose activity change, negative = growth inhibition, most hits filed as inhibitors | actives 12% (n = 420,000); also: nearly all actives have a fitted effect of over 55% in size
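Chicken DT40 Tdp1-/- cells stably complemented with human TDP1 were seeded at 400 cells/well in medium containing 20 nM camptothecin, exposed to pin-transferred compounds, and grown at 37 °C for at least 48 hr. Viability was read as ATP luminescence.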
GCN5L2 inh = blocks human GCN5L2 histone acetyltransferase; Q92830; GCN5L2 HAT assay, ThioGlo1 CoA-SH fluorescence; Potency, µM (doses to about 58.9 µM), for the others: top-dose activity change, negative = inhibition, actives largely listed as inhibitors; actives 0.21% (n = 390,000); AID 504327
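Titration-based screen in which CoA formation is detected via maleimide probe ThioGlo1 (50uM) turning fluorescent on thiol reaction; substrates H3(1-25) 75uM and acetyl-CoA 70uM, GCN5L2 20nM, 20 min incubation at room temperature.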
TDP1 block = inhibitors of human tyrosyl-DNA phosphodiesterase TDP1; Q9NUW8; recombinant TDP1, AlphaScreen DNA substrate cleavage; Potency, µM (top dose mostly 130 µM), inactives show at the top dose activity change, negative = inhibition, hits mostly inhibitors; actives 0.28% (n = 350,000); also: nearly all actives have a fitted effect of over 40% in size
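Enzyme-compound mixtures sat 15 min at room temperature, followed by a 5 min reaction with 15 nM final substrate and 10 min with AlphaScreen beads. Recombinant human Tdp1 was used at 1 nM final.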
VDR inhibitor = vitamin D3 receptor (human) inhibition; actives 0.93% (n = 400,000); VDR-SRC2-3 peptide fluorescence polarization, 2 h; P11473; AID 504847; Potency, µM, without a hit: max response, negative = inhibition, most hits filed as inhibitors
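Fluorescence polarization assay measuring small-molecule disruption of VDR binding to the coregulator peptide SRC2-3. Compounds were pin-transferred (23 nl) into the reagent mix and incubated 2 h at room temperature before reading.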
TDP1 cell noCPT = qHTS for Inhibitors of human tyrosyl-DNA phosphodiesterase 1 (TDP1): qHTS in cells in absence of CPT. Potency, µM (titrated, usually from 46.2 µM), for inactives: at the top dose activity change, negative = growth inhibition, usual class: inhibitors. actives 15% (n = 420,000). DT40 Tdp1-/- hTDP1 cells, no CPT, ATP luminescence, 48 h. AID 686978, 2013; also: nearly all actives have a fitted effect of over 55% in size
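Compound effects on proliferation are scored in DT40 Tdp1-/-;hTDP1 cells in the absence of CPT. ATP levels (CellTiter-Glo luminescence) are recorded after a ≥48 hr, 37 °C incubation.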
* hit, by the source's call; u = inconclusive; x = no result shown. Hits are enriched below; roughly 18% of the tested compounds scored in any of these assays. Calls follow the shape of the dose curve; as a rule, active = well fitted curve in the direction sought with a large enough effect; inconclusive = small, poorly fitted or top-dose-only effect, or another doubt; inactive = no such curve, though single readings can be large; an effect the other way counts as inactive or inconclusive. % is scaled to controls: 0 for no effect and ±100 for the full control effect; potency is read from the fitted curve at half-maximal effect.

SMILES | PLK1 PBD block | DT40 TDP1 CPT | GCN5L2 inh | TDP1 block | VDR inhibitor | TDP1 cell noCPT
COc1ccc(C2c3[nH]c4ccccc4c3C[C@H]3C(=O)N(c4ccccc4C(=O)NCCN4CCOCC4)C(=O)N23)cc1 (stereo not given in full) | 2% | 23µM* | -6% | x | 12% | u
COc1ccc(S(=O)(=O)N(C)C)cc1NC(=O)Cc1ccc(S(=O)(=O)N2CCOCC2)s1 | -4% | 13µM* | 1% | 2% | -2% | u
Cc1ccc(CN2CCSc3ccc(C(=O)N4CCN(c5ccc(Cl)cc5)CC4)cc32)cc1 | x | 15µM* | -2% | 4% | 5% | 21µM*
COc1ccc(C(C#N)=Cc2ccc(N(C)CCC#N)cc2)cc1 | 5% | 23µM* | x | x | x | 26µM*
CCc1ccc(Nc2nc3ccccc3nc2NS(=O)(=O)c2ccccc2)cc1 | x | 16µM* | -6% | x | -9% | 21µM*
Cc1nn(-c2ccccc2)c(N2CCCC2)c1/C=N/NC(=O)c1cc(-c2ccccn2)nc2ccccc12 | 0% | 21µM* | 14% | 6% | -7% | 12µM*
COC(=O)N1CCC2(CCCN(c3ncccn3)C2)CC1 | x | 6% | 2% | x | 4% | -13%
O=C(c1cc2ccccn2n1)N1CCCC1 | x | x | 3% | 3% | x | x
CN(C)c1nnc(-c2ccc(Cl)cc2)o1 | 0% | 14% | -18% | 9% | -5% | -4%
CCc1nc(N2CCN(C(=O)CCl)CC2)c2c3c(sc2n1)CC(C)CC3 (stereo not given) | -5% | 3.3µM* | -1% | 6% | u | 6.5µM*
c1coc(C2=Nc3cccc4cccc(c34)N2)c1 | u | 15µM* | -6% | -5% | 4% | 23µM*
CC(=O)Nc1cc(C(C)C)c(O)c(C(C)C)c1 | -9% | -7% | -17% | 1% | -10% | -27%
O=C(NCC1CCCO1)C1CC(=O)N(c2ccccc2)C1 (stereo not given) | -16% | 3% | -1% | 1% | 3% | -14%
CCOc1ccccc1CNC(=O)c1ccc(-c2nc(CSc3ccc(C)cc3)c(C)o2)cc1 | x | 9.2µM* | -2% | 6% | 0% | 13µM*
CC(C)(C)CC(=O)OCC(=O)Nc1cc(C(C)(C)C)nn1-c1ccccc1 | 24µM* | -4% | 0% | 0% | -24% | -12%
Nc1cccc(S(=O)(=O)Nc2ccccc2)c1 | -6% | 0% | u | -3% | -6% | -7%
C/C(=N\NC(=O)c1csc2ccccc12)c1ccc(O)cc1 | -7% | u | -11% | 4% | 2% | 9.2µM*
CC(NC(=O)COC(=O)c1nc(Cl)ccc1Cl)c1ccccc1 (stereo not given) | -8% | 5% | -7% | -1% | -22% | 1%
COc1ccc(-c2coc3c(C(=O)Nc4cccnc4)cccc23)c(C)c1 | 2% | 18µM* | x | x | x | 8.2µM*
CC(=O)Nc1ccc(C(=O)N2CCCCC2c2cc(C(=O)NCc3ccc(F)cc3)no2)cc1 (stereo not given) | 1% | -4% | x | x | x | -19%
CN(C)CCNc1nccc(N2CCN(C)CC2)n1 | x | 9% | x | x | x | -10%
CCOC(=O)CCn1c(=O)c2cccn2c2cccnc21 | x | -2% | -6% | 3% | 28% | -6%
COC(=O)c1ccccc1-c1c2ccc(=N)cc-2oc2cc(N)ccc12 | u | 0.73µM* | u | 8% | -27% | 0.58µM*
